KB-3-1 tox: qHTS assay for MDR1-selective chemotherapeutics: Primary screen using the parental adenocarcinoma cell KB-3-1; Potency, µM (titrated, usually from 46.1 µM), most hits filed as cytotoxic; AID 1347075, 2019; KB-3-1 viability, CellTiter-Glo ATP luminescence, 72 h; actives 1.4% (n = 400,000); further: potency means the concentration at half of the fitted maximal effect; nearly all actives have a fitted effect of over 60% in size
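Here the drug-naive KB-3-1 line serves as comparator for MDR sub-line selectivity; cells received compound titrations, 72 h at 37 °C, then CellTiter-Glo readout.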
IL1B secr inh: qHTS for Inhibitors of Inflammasome Signaling: IL-1-beta AlphaLISA Primary Screen. actives 4.7% (n = 360,000). activity change, % at 57.5 µM. THP-1 LPS/ATP IL-1B secretion, AlphaLISA, 16 h; stronger effect = lower value; in the data active means activity change below about -50%; inconclusive means mostly about -30% to -49%
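THP-1 cells pretreated 1 hr with compounds (up to 57.5 uM final), then stimulated with LPS (250 ng/mL final) plus ATP (1.25 mM final); secreted IL-1B measured by AlphaLISA after 16 hr, decreased signal indicating inhibition.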
HT1080 IDH1KD tx: qHTS for induction of synthetic lethality in tumor cells producing 2HG: qHTS for the HT-1080-IDH1KD cell line | HT-1080 IDH1 knockdown viability, ATP luminescence, 48 h | Potency, µM (doses to about 46.1 µM), for the others: at the top dose activity, negative = toxicity, usual class: cytotoxic | actives 2% (n = 360,000) | AID 686971, 2013;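 further: potency means the concentration at half of the fitted maximal effect; 0% = DMSO wells and -100% = cell-free medium wells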
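Assay cells: HT-1080 with IDH1 knockdown, 750 per well, RPMI/5% FBS. Exposure: 48 h at 37 °C following 2 h pre-incubation. Read: CellTiter-Glo luminescence; fitted concentration-response, curve class assigned.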
KB-V1 MDR tox: qHTS assay for MDR1-selective chemotherapeutics: Primary screen using the drug-selected MDR subline cells KB-V1; Potency, µM (series often up to 46.1 µM), usual class: cytotoxic; AID 1347076, 2019; KB-V1 MDR cells viability, CellTiter-Glo, 72 h; actives 3.4% (n = 400,000); further: potency means the concentration at half of the fitted maximal effect; nearly all actives have a fitted effect of over 60% in size
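Following 72 h at 37 degrees C with compound, KB-V1 cell viability was read by CellTiter-Glo luminescence, medium being phenol-red-free DMEM plus 10% FBS; concentration-response parameters came from normalized, curve-fitted qHTS data.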
HT1080-NT tox: qHTS for induction of synthetic lethality in tumor cells producing 2HG: qHTS for the HT-1080-NT fibrosarcoma cell line; HT-1080-NT fibrosarcoma viability, CellTiter-Glo ATP luminescence, 48 h; Potency, µM (doses to about 46.1 µM), for the others: at the top dose activity, negative = less viability, hits mostly cytotoxic; actives 1.6% (n = 360,000); AID 686970, 2013;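 further: NT is the 2HG producing partner of a matched IDH1 knockdown line; potency means the concentration at half of the fitted maximal effect; 0% = DMSO-treated cells and -100% = media-only wells without cells; nearly all actives have a fitted effect of over 55% in size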
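Fibrosarcoma NT cells, 750 per well in 5% FBS RPMI, were exposed to compound for 48 hours. Viability: CellTiter-Glo luminescence.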
An asterisk follows results filed as active; i = inactive; ? = inconclusive; · = no result shown. An excerpt weighted towards active compounds, which were near 8.8% of everything screened. Unless noted, the call rests on the fitted dose curve; in most records, active means well fitted curve in the direction sought with a large enough effect; inconclusive means small, poorly fitted or top-dose-only effect, or another doubt; inactive means no such curve, though single readings can be large; an effect the other way counts as inactive or inconclusive. Unless noted, on the % scale 0 is the no-effect control and ±100 the full control effect.

SMILES	KB-3-1 tox	IL1B secr inh	HT1080 IDH1KD tx	KB-V1 MDR tox	HT1080-NT tox
CCC(CC)C(=O)N(CCc1ccc(OC)cc1)Cc1nc2ccccc2c(=O)[nH]1	i	-54*	7.1µM*	?	?
Cc1cccc(NC(=O)c2ccc(NS(=O)(=O)c3cccc4cccnc34)cc2)c1	i	-2	-20%	i	?
CC(=O)c1ccc(NC(=O)C2CCN(S(=O)(=O)c3cccs3)CC2)cc1	i	3	-5%	i	0%
CCc1ccccc1NC(=O)CC1S/C(=N\c2nccs2)N(CC)C1=O (stereo not drawn)	i	-8	-3%	8.2µM*	3%
Cc1c(N/N=C(\C#N)C(=O)c2ccccc2)c(=O)n(-c2ccccc2)n1C	?	106	?	?	-22%
CC(C)(C)c1ccc(C(=O)O/N=C(\N)c2ccccn2)cc1	i	-65*	?	i	?
O=S(=O)(c1ccc(Br)c2nsnc12)N1CCOCC1	i	-54*	3%	i	8%
COc1ccc(NCc2nnc(SCC(=O)N3CCCc4ccccc43)o2)cc1	i	-29	-1%	i	0%
CSc1ncccc1C(=O)OCC(=O)Nc1ccc(S(=O)(=O)N2CCCC2)cc1	i	12	4%	i	-5%
O=C(c1cc2cc(Cl)ccc2[nH]1)N1CCN(Cc2ccc3c(c2)OCO3)CC1	?	-64*	-9%	?	-20%
COc1cccc(-n2nnc3c(=O)n(Cc4ccc(Cl)cc4)cnc32)c1	i	6	6%	15µM*	13%
COc1ccc(OC)c(NC2=C(Cl)C(=O)N(Cc3ccccc3)C2=O)c1	i	-165*	?	i	-16%
CN1CCN(c2nc(-c3ccccc3Cl)nc3ccccc23)CC1	i	?	1%	i	2%
Cc1ccc(-n2ncc(C(=O)NCc3ccccn3)c2C2CCN(C(=O)OC(C)(C)C)CC2)cc1C	i	·	·	i	·
Cc1ccc(OCCn2c(NC(=O)c3ccco3)nc3ccccc32)cc1	?	6	-15%	?	-6%
COc1cccc(Sc2nc(N(C)C)ncc2S(=O)(=O)c2ccc(Cl)cc2)c1	·	·	5%	·	0%
CCOC(=O)N1CCc2c(sc3c2C(=O)NC(c2ccccc2)N3)C1 (stereo not drawn)	?	0	15µM*	i	?
Cc1ccc(C)c(C(=O)OCC(=O)Nc2ccc(N3CCOCC3)cc2)c1	i	-13	-18%	i	-18%
O=C(N/N=C/C(Cl)=C/c1ccc([N+](=O)[O-])cc1)C(=O)Nc1ccccc1C(=O)O	7.3µM*	1	0%	2.1µM*	26%
CCOC(=O)C1CCN(C(=O)c2cc3cc(C)ccc3[nH]2)CC1	i	24	7%	i	6%
CCCCc1nn2c(=O)cc(COC(=O)C(C)Oc3ccccc3)nc2s1 (stereo not drawn)	i	·	·	i	·
c1ccc(N2CCN(c3ncnc4c3oc3ccccc34)CC2)cc1	i	-9	7%	16µM*	9%
CCOc1c(Cl)cc(C(=O)Nc2ccccc2-c2ccccc2)cc1Cl	?	21	-16%	21µM*	-2%
Cc1ccc(S(=O)(=O)N2CCN(c3nc(-n4ccnc4)nc4ccccc34)CC2)cc1	·	·	19%	·	14%
O=C(N/N=C/c1ccc(F)cc1)c1c(O)c2ccccc2[nH]c1=O	?	0	0%	10µM*	-2%
SMILES	KB-3-1 tox	IL1B secr inh	HT1080 IDH1KD tx	KB-V1 MDR tox	HT1080-NT tox
N#Cc1ccc(C(=O)NCc2ccc3c(c2)CCN3C(=O)c2ccc(F)cc2)cc1	i	·	·	i	·
CN(c1ccccc1)S(=O)(=O)c1cccc(C(=O)Nc2ccc3c(c2)CCC3)c1	?	0	-1%	5.8µM*	-1%
Cc1cc(N2CCN(C/C=C/c3ccccc3)CC2)n2ncnc2n1	i	-21	-8%	9.2µM*	0%
COc1ccc(NC(=O)CN(C)Cc2c(F)cccc2Cl)cc1S(=O)(=O)N1CCCCC1	i	-3	17%	?	12%
O=C(NCc1ccccc1)c1cc(C2CCCCN2C(=O)c2ccc(Cl)cc2)on1 (stereo not drawn)	i	-6	10%	i	17%
COc1ccc2[nH]c(C(O)C(O)c3nc4c(OC)c(OC)ccc4[nH]3)nc2c1OC (stereo not drawn)	i	·	·	i	·
Cn1cc(CN2CCCC(C(=O)Nc3cccc(-c4cc5ccccc5[nH]4)c3)C2)cn1 (stereo not drawn)	?	-92*	29µM*	i	?
Cc1cc(NC(=O)CSc2nc(-c3cccs3)nc3ccccc23)no1	5.8µM*	26	5.2µM*	?	5.8µM*
CN(c1ccccc1)S(=O)(=O)c1cccc(NC(=O)c2ccc(Cl)c([N+](=O)[O-])c2)c1	21µM*	-88*	?	16µM*	-13%
Cc1cc(C)n2c(SCC(=O)NCc3ccco3)nnc2n1	i	-1	12%	i	8%
COc1cccc(OCCN2CCN(c3ncnc4c3cnn4-c3ccccc3)CC2)c1	i	-7	?	5.2µM*	?
CCOc1ccc(CN2CCN(Cc3[nH]c4ccccc4c3C)CC2CCO)cc1 (stereo not drawn)	?	-74*	-26%	?	-11%
CC(C)(C)Nc1nc(SCC(=O)Nc2ccccc2)nc(N2CCOCC2)n1	i	-90*	-2%	?	-6%
CCS(=O)(=O)N1CCN(S(=O)(=O)c2ccccc2[N+](=O)[O-])CC1	i	6	1%	i	1%
Cc1nc(NC(=O)C(C)Oc2cccc(Cl)c2)sc1C(=O)N(C)C (stereo not drawn)	i	0	7%	i	6%
Cc1cnccn1	i	·	·	i	·
CCN(CC)S(=O)(=O)c1ccc(NC(=O)COC(=O)CNC(=O)C2CCCCC2)cc1	i	2	-1%	i	-14%
O=C(C1CCN(S(=O)(=O)c2ccc(Cl)s2)CC1)N1CCN(c2ccccc2)CC1	i	-12	6%	18µM*	-8%
COc1ccccc1C(=O)Nc1nc(C)cc(C)n1	i	-2	17%	i	22%
COc1ccc([C@H]2CC(=O)C=C(c3cccc(Br)c3)C2)cc1OC	?	-14	-29%	i	-28%
CC1=CC(C)(C)Nc2ccc(OC(=O)CN3C(=O)c4ccccc4C3=O)cc21	?	-100*	?	i	?
